The campaign covered roughly 69,000 compounds. About 8,600 (12%) showed an effect of 50% or more. Many of the other results were omitted from the sample, so strong results are more common in it than they were.
What follows are compounds tested on Plasmodium berghei (assay: Screen against P. berghei liver stage (PbLuc), transformed with Luciferase, at 10uM). Conditions: tested at 10 uM.
Format: functional, HepG2

Structure (SMILES)	INHIBITION
Cc1cnc(CN(C)C2CCN(Cc3nc4ccccc4s3)C2)o1 (stereo not given)	15.3%
Cc1sc2nc(CCN)nc(N3CC(N4CCCCC4)C3)c2c1C	86.9%
CN(C(=O)CCc1nc(C2CC2)no1)c1cc(C#N)c2ccccc2n1	23.1%
N[C@@H]1CC[C@H](C(=O)NCCc2nc(-c3ccccc3)cs2)C1	-9.2%
O=C1CCCN1Cc1nnc2n1CCN(Cc1ccco1)CC2	-8.23%
O=C(Nc1ccnc(OC2CCOC2)c1)c1ccc(F)cc1Cl (stereo not given)	17.6%
CNc1cncc(C2CCCN2C(=O)Cn2ccnc2C)n1 (stereo not given)	2.915%
CC(C)c1ccc(C(O)CN2CCN(Cc3nccn3C)CC2)cc1 (stereo not given)	-65.3%
CC(CC(=O)O)CC(=O)Nc1sc2c(c1C(N)=O)CCc1ccccc1-2 (stereo not given)	27.5%
COc1ccc(C2=CCN(C(=O)CN(C)CC(C)C#N)CC2)cc1 (stereo not given)	46.5%
CC(C)c1ccc(/C=C/CC(=O)NC2CCN(C(N)=O)CC2)cc1	83.5%
CC(Nc1nc(-c2ccccc2)nc2c1CCNCC2)c1cccnc1 (stereo not given)	31.4%
c1cnc(-c2cnc(N3CCSCC3)nc2C2CC2)cn1	64.3%
Cn1cc(CN2CCc3c(nc(-c4ccccn4)[nH]c3=O)C2)cn1	26.7%
CC(O)CN(C(=O)NC1CC1)C(C)C (stereo not given)	55.4%
Cc1cnn(CCNCc2nnc(-c3ccccc3)o2)c1	31.3%
Cc1ccc(-c2cn[nH]c2C2CCCN(c3ccnc(C)n3)C2)cc1 (stereo not given)	65.3%
CC(=O)NCC1CCN(C(=O)NCCc2ccc(Cl)s2)CC1	13.3%
NC(=O)CN1CCCN(C(=O)Cc2ccc(Br)cc2)CC1	54.4%
Cc1cc(-c2cnc(C)nc2CN(C)C(=O)c2cc(C3CC3)on2)on1	-18.9%
O=C([C@H]1COC[C@H]2CN(C3CCOCC3)C[C@H]21)N1CCCO1	-1.83%
CCO[C@H]1C[C@@H](O)C12CCN(C1Cc3ccccc3C1)CC2	50.3%
CCCC(=O)Nc1ccc2c(c1)C1(CCOCC1)CN2CCOC	52.1%
COCCCNC(=O)CN1CCSC(c2ccccc2)C1 (stereo not given)	3.88%

Structure (SMILES)	INHIBITION
CN(Cc1ccc2nsnc2c1)C(=O)Cn1ncc(N(C)C)cc1=O	5.46%
Cc1ccc(C(=O)N2C[C@H]3CCC[C@@]3(COCC3CCOCC3)C2)o1	62.5%
O=C(CCN1CCCC(CO)(CC2CC2)C1)NCc1cccc(Cl)c1 (stereo not given)	4.66%
CCc1c(C)sc2nc3n(CCN4CCOCC4)nc(SC)n3c(=O)c12	17.7%
CCN1CCC(N2CCN(c3cc(-c4nc(C)no4)ccn3)CC2)CC1	33.8%
c1cc(CN2C[C@@H]3OCCN(CCN4CCCC4)[C@@H]3C2)co1	15.7%
Cc1ccc(C)c(S(=O)(=O)CCNC2CCc3ncnn3C2)c1 (stereo not given)	-21.9%
Cc1ccc2c(n1)N(Cc1csc(C)n1)CCN(C1CCOC1)C2 (stereo not given)	28.2%
O=C(O)[C@@H]1CN(C(=O)CN2CCCCCC2)C[C@H]1c1ccccc1	-6.21%
Cc1ncc2c(n1)CCN(Cc1nc(Cc3ccccc3)no1)C2	-154%
CCOC1COC2(CCN(S(=O)(=O)c3cccc(F)c3)CC2)C1 (stereo not given)	29.6%
c1cncc(N2CCOCC3(CN(Cc4cccs4)CCO3)C2)c1 (stereo not given)	53.2%
CN(Cc1ccc(-n2cccn2)cc1)C[C@@H]1CCCN2CCCC[C@H]12	70%
CCN1CCOCC12CCN(C(=O)C1CCCC1)CC2	-7.28%
CC(=O)N1CCc2nc(C3CCN(c4ncccn4)C3)ncc2C1 (stereo not given)	-0.902%
CCC[C@H]1CN(S(=O)(=O)c2cc(C)ccc2F)C[C@@H]1N	44.2%
CC(C)CN1C[C@@H]2CN(c3cnccn3)C[C@@H]2C1=O	21.3%
O=C(O)c1cc(-c2cccs2)nc2c(Cl)cnn12	47.1%
N[C@H]1CN(C(=O)CCc2ccccn2)C[C@@H]1c1ccccc1	37.6%
c1cncc(OC[C@]23COC[C@H]2CN(C2CCC2)C3)c1	20.6%
Cc1nn(C)c(N(C)C)c1CNCc1cccc(Cn2cncn2)c1	-17.6%
CC(C)(CNC1CCCN(Cc2ccccn2)C1)CN1CCOCC1 (stereo not given)	33%
Cc1ccc(CN2C[C@@H]3CCCO[C@@H]3[C@H](N(C)Cc3ccco3)C2)s1	-15.1%
Cc1cnc(CNC(=O)N(Cc2ccccc2)CC(C)(C)O)s1	15.7%

Structure (SMILES)	INHIBITION
COc1cccc(CN2CCN(c3noc(C(C)C)n3)CC2)c1F	-21.8%
COC(=O)c1ccc(CN2CCN(Cc3nc(C)no3)CC2)s1	23.2%
Clc1cccc(OCCCN2CCOC(Cn3cncn3)C2)c1 (stereo not given)	14.1%
NC(=O)c1ccc(CN2CCCC(N3CCCC3)C2)cc1 (stereo not given)	-3.95%
CCCC1CCN(C(=O)c2coc(COc3ccc(OC)cc3)n2)C1 (stereo not given)	19.5%
Cc1noc(C)c1CN(C)Cn1c(=O)n(C)c2ccccc21	28.2%
Cc1ccc(S(=O)(=O)N2C[C@H]3C[C@H](NC(=O)c4cscn4)[C@H]3C2)cc1	25.6%
COc1cccc(OCc2cc(C(=O)NC[C@@H]3CCCN3)n[nH]2)c1	14.9%
CCn1cncc1CN(Cc1ccc(OC)cc1OC)CC1CCCO1 (stereo not given)	41.2%
CN(Cc1cccnc1)C(=O)NC1CCN(Cc2ccccn2)CC1	16.8%
O=C(NCCN1CCOCC1)c1ccc(-n2ccc3ccccc32)s1	63.2%
O=C1CCC2(CCC(NC(=O)NCc3ccccc3)CC2)N1 (stereo not given)	-46.7%
CCn1ccnc1CN1CCN(c2nc(C)cc(OC)n2)CC1	78.3%
COCC1CCCCN1C(=O)c1cc(Cn2ccc3ccccc32)[nH]n1 (stereo not given)	-14.9%
Cc1c(NC(=O)CN2CCC(Oc3cnccn3)CC2)cnn1C	0.696%
N#Cc1ccc(Oc2cc(F)c(CN3CCCC3)c(F)c2)nc1	26%
CN(C)C(=O)COCC1CN(Cc2ccoc2)Cc2nnn(C)c21 (stereo not given)	-3.24%
FC(F)(F)COCCN1CCOC(Cn2cccn2)C1 (stereo not given)	40%
CCOc1ccccc1N1CCN(C(=O)NCc2cc[nH]n2)CC1	49.8%
C[C@@H]1CN(C(=O)C2(Cn3cccn3)CC2)CC[C@@]1(O)C1CC1	24.205%
O=C(c1ccc2c(c1)CCC2)N1CCn2ncnc2C1	40.4%
CC(Cn1cccn1)Nc1cnc2ccccc2n1 (stereo not given)	24.2%
